Screening data deposited in PubChem BioAssay by The Scripps Research Institute Molecular Screening Center.
ULK1 inh: blocks human autophagy kinase ULK1. inhibition, % at 5.96 µM. O75385. AID 1259251. 30,000 compounds, 1.9% hits. AlphaScreen Atg13 phosphorylation by ULK1, luminescence; in the data active = inhibition above about 43%
ASK1 primary: human ASK1 kinase inhibition, primary screen. AlphaScreen MKK6 phosphorylation by ASK1, luminescence. 22,000 compounds, 0.99% hits. inhibition, % at 7.44 µM. Q99683; in the data active = inhibition above about 35%
AlphaScreen intf: AlphaScreen optical interference dose response, ASK1 counter-screen | AlphaScreen TruHits beads, signal interference counterscreen | 220 compounds, 20% hits | IC50, µM | shares compounds with ASK1 primary;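 active = IC50 of 10 µM or lower in the counterscreen; inactive = IC50 above 10 µM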;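 also: loss of AlphaScreen light from TruHits beads alone with no ASK1 enzyme present; potency of signal reduction so a low IC50 flags an assay artifact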
Of the large screens only hits and unclear results are named; the others gave an inactive call (follow-up assays come after a bar, where shown); ! = not active in a repeat. Sampled rows, rich in hits. Any-hit rate of the full collection: about 2.4%.

FC(F)(F)c1ccc(Cn2cnc3c(Nc4ccc(N5CCOCC5)cc4)nc(NC4CCN(Cc5ccccc5)CC4)nc32)cc1	ASK1 primary 36.6 | AlphaScreen intf inactive
NC(=O)c1ccc(-c2nc(NCc3cccc(C(F)(F)F)c3)c3ncn(-c4ccccc4)c3n2)cc1	ASK1 primary 39 | AlphaScreen intf inactive
c1ccc(N2CCN(c3nc(Nc4ccc(N5CCOCC5)cc4)c4ncn(C5CCCCC5)c4n3)CC2)nc1	ULK1 inh 64, ASK1 primary 44 | AlphaScreen intf inactive
O=C(Nc1ccc(-c2ccncc2)cc1)C1COc2ccc3ccccc3c2O1 (centres undefined)	none
CNC(=O)c1ncccc1Nc1cc(Nc2ccc3[nH]ncc3c2)ncc1C(F)(F)F	none
CC(C)n1cnc2c(Nc3ccc(N4CCOCC4)cc3)nc(Nc3ccc(N4CCOCC4)cc3)nc21	none
O=C(NCCN1CCOCC1)c1cccc(-n2ncc3cc(Nc4c(F)cccc4[N+](=O)[O-])ccc32)c1	ASK1 primary 44 | AlphaScreen intf inactive
Cc1cnc(-c2ccc(N3CCOCC3)nc2)nc1Nc1ccc(Oc2ccccc2)cc1	none
CCN(CC)c1cc(C)nc(Nc2ccc(NC(=O)C(C)C)cc2)n1	none (no result: ASK1 primary)
Cc1nc(C)n(-c2ccc(Nc3nccc(-c4cccc(-n5ccnc5)c4)n3)cc2)n1	none
Cc1cnc(CNC(=O)c2ccc3cncc(-c4ccccc4)c3n2)cn1	none (no result: ASK1 primary)
Cc1ncn(-c2ccc(Nc3ncc4ccnc(-c5ccccc5)c4n3)cc2)n1	none
c1cncc(CNc2nc(Nc3ccc(N4CCOCC4)cc3)nc3c2ncn3C2CCCCC2)c1	ASK1 primary 36 | AlphaScreen intf inactive
Cc1cncc2c(S(=O)(=O)N3CC[C@@H](NC(=O)CNC(=O)OC(C)(C)C)C3)cccc12	none
Cn1cc(-c2ccc3cnc(Nc4ccc(-n5cnc(N6CCOCC6)n5)cc4)nc3c2)cn1	ULK1 inh 56, ASK1 primary 48 | AlphaScreen intf inactive
c1cc(Nc2ccc3c(c2)OCO3)nc(N2CCN(Cc3ccc4c(c3)OCO4)CC2)n1	ASK1 primary 37.0 | AlphaScreen intf inactive
CC(=O)Nc1ccc(NC(=O)Cc2cn(-c3ccc(Nc4ccc5ncccc5c4)nn3)c3ccccc23)cc1	none
c1ccc2c(-c3nccc(Nc4ccc(N5CCOCC5)cc4)n3)csc2c1	ASK1 primary 38 | AlphaScreen intf inactive
Cc1cc(NCCc2ccc(O)cc2)nc(Nc2cccc(N(C)C)c2)n1	ASK1 primary 55 | AlphaScreen intf 9
NC(=O)c1cc2ccccc2cc1Nc1ccnc(Nc2ccc(N3CCOCC3)cc2)c1	ASK1 primary 36 | AlphaScreen intf inactive
CC(C)C[C@H](O)C(=O)N[C@H]1CC[C@H](C(=O)Nc2ccc3[nH]ncc3c2)C1	none
CC(=O)N1CCN(CCNC(=O)c2cccc(-n3ncc4cc(Nc5cccc(C)c5Cl)ccc43)c2)CC1	none
OC1CCC(Nc2nc(Nc3ccccc3)c3ncn(-c4ccsc4)c3n2)CC1 (centres undefined)	none
Oc1ccc(CCNc2nc(NC3CCN(Cc4ccccc4)CC3)nc3c2ncn3Cc2ccc(C(F)(F)F)cc2)cc1	ASK1 primary 38.9 | AlphaScreen intf inactive
CCNc1cc(NCCc2ccc(O)cc2)ncn1	none
Cc1cnc(N2CCC(N3CCOCC3)CC2)nc1Nc1ccc(N2CCOCC2)cc1	none
CCN(CC)c1nc(NCc2cccnc2)nc(N2CCc3ccccc3C2)n1	none
c1cc(Nc2ccc3c(c2)OCO3)nc(Nc2ccc(N3CCOCC3)cc2)n1	ASK1 primary 47.8 | AlphaScreen intf inactive
CC(=O)Nc1ccc(Nc2cc(N3CCCC3CO)ncn2)cc1 (centres undefined)	none
c1ccc(CN2CCC(Nc3cc(Nc4ccc(N5CCOCC5)cc4)ncn3)CC2)cc1	none
COc1cc2nc(Nc3ccc(-n4ccnc4)cc3)nc(Nc3ccc(NC(C)=O)cc3)c2cc1OC	none
COc1cc2nc(NCc3ccc4c(c3)OCO4)nc(Nc3ccc(N4CCOCC4)cc3)c2cc1OC	ASK1 primary 51.0 | AlphaScreen intf 6.26
COc1cc(Nc2nc(-c3c(C)noc3C)nc3c2ncn3Cc2ccc(C(F)(F)F)cc2)cc(OC)c1OC	ASK1 primary 37 | AlphaScreen intf inactive
COc1ccc(CCNc2ccnc(Nc3ccc(N4CCOCC4)cc3)n2)cc1	ASK1 primary 42.5 | AlphaScreen intf inactive
CC(C)NC(=O)c1cccc(NC(=O)Nc2ccc(-c3ncnc4nc[nH]c34)cc2)c1	none
Cc1cc(NCCc2ccc(O)cc2)nc(N2CCN(Cc3ccc4c(c3)OCO4)CC2)n1	ASK1 primary 37.0 | AlphaScreen intf inactive
COc1ccc(-c2nc(NCc3cccnc3)c3[nH]cnc3n2)cn1	none
CNC(=O)c1ccccc1Nc1cc(NC(=O)C2CCc3ccccc32)ncc1C(F)(F)F (centres undefined)	none
Cc1ncn(-c2ccc(Nc3nccc(-c4cc(F)cc(-c5cnoc5)c4)n3)cc2)n1	none
CCCNc1nc(N2CCc3ccccc3C2)nc2c1ncn2CCN1CCCC1=O	none
O=C(NCc1ccccc1)c1csc(NCCN2CCOCC2)n1	none
CCCNc1cc(-c2csc3ccccc23)ncn1	none
CC(=O)Nc1ccc(Nc2cc(Nc3cccc(N(C)C)c3)ncn2)cc1	none
O=c1[nH]c2cc([N+](=O)[O-])c(N3CCCCC3)c([N+](=O)[O-])c2[nH]1	none (no result: ASK1 primary)
CN(C)c1cccc(Nc2cc(Nc3ccccc3)ncn2)c1	ASK1 primary 37 | AlphaScreen intf inactive
COc1ccc(CCNC(=O)c2csc(-c3ccc(N4CCN(C)CC4)cc3)n2)cc1	none
c1ccc(-n2cnc3c(NCc4cccnc4)nc(Nc4ccc(N5CCOCC5)cc4)nc32)cc1	ASK1 primary 39 | AlphaScreen intf inactive
c1ccc2c(c1)CCN(c1nccc(Nc3ccc(N4CCOCC4)cc3)n1)C2	ASK1 primary 49.5 | AlphaScreen intf inactive
Cc1cnc(NCCCN2CCCC2=O)nc1NCCN1CCOCC1	none
COc1ccc(-c2nc3ncnc(Nc4ccc(NC(C)=O)cc4)c3[nH]2)cn1	none
c1cnc(Nc2nc(NCCN3CCOCC3)c3ncn(C4CCCCC4)c3n2)cn1	none
O=C(NCc1ccccc1)C1CCN(c2ccc(NCc3cccnc3)nn2)CC1	none
O=C(Cc1cn(-c2ccc(Nc3cnccn3)nn2)c2ccccc12)NCCc1ccc(O)cc1	none
CC(C)n1cnc2c(NCCO)nc(Nc3ccccn3)nc21	none
O=C(Nc1cccc(-c2ccncc2)n1)C1COc2ccccc2O1 (centres undefined)	none
Nc1nc(Nc2ccc(N3CCOCC3)cc2)cc(NC2CCN(Cc3ccccc3)CC2)n1	ASK1 primary 43! | AlphaScreen intf inactive
COc1ccc(CC(=O)Nc2cc(Nc3ccccc3-c3ncco3)c(C(F)(F)F)cn2)cc1	none
COc1ccc(CC(=O)Nc2cc(Nc3ccccc3NC(C)=O)c(C(F)(F)F)cn2)cc1	none
CCC(NC(C)C)C(O)c1ccc(O)c(O)c1 (centres undefined)	none (no result: ASK1 primary)
COC(=O)C(O)(CC(=O)Nc1ccc(Br)cc1)C(F)(F)F (centres undefined)	none (no result: ASK1 primary)
COc1cc(Nc2nc(Nc3ccc(NC(C)=O)cc3)c3ncn(C(C)C)c3n2)cc(OC)c1OC	none
O=C(NC1CC1)c1ccc(-c2nc(NCCOc3ccccc3)c3ncn(C4CCCCC4)c3n2)cc1	none
COc1ccc(CCNc2cc(C)nc(Nc3ccc(N4CCOCC4)cc3)n2)cc1	none
FC(F)(F)c1cccc(CNc2nc(-c3ccccc3)nc3c2ncn3-c2ccccc2)c1	none
O=C1CCCN1CCCNc1nc(NCCCN2CCCC2=O)c2[nH]cnc2n1	none
COc1cc(OC)nc(Oc2ccccc2/C=N/NC(N)=S)n1	none (no result: ASK1 primary)
CC(=O)Nc1ccc(Nc2nc(NCc3cccnc3)nc3c2ncn3-c2ccccc2)cc1	none
c1ccc(-c2ccnc(NC3CCCCC3)n2)cc1	none
